# In PubChem BioAssay AID434936 (National Center for Advancing Translational Sciences (NCATS), 2010):
# Records with an inconclusive call do not appear. The source made the active and inactive calls. Calls come from the whole dose curve; as a rule, active = well fitted curve in either direction with a large enough effect; inconclusive = small, poorly fitted or top-dose-only effect; inactive = flat fitted curve, though single readings scatter.
# Target: Neuropeptide S receptor (Homo sapiens) (UniProt Q6W5P4)
# Sequence (Q6W5P4 whole entry, looked up): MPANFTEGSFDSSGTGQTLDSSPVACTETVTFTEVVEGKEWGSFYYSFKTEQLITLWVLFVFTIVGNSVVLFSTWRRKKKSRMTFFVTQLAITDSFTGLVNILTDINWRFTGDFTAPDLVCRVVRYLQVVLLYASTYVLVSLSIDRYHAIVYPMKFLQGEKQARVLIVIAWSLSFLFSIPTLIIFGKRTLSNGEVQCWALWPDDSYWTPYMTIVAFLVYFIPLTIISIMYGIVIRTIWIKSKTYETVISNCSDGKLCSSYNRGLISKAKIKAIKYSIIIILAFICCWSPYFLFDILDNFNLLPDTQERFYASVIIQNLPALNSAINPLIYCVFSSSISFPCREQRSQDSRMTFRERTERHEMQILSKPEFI
# Test: Confirmation Concentration-Response Assay for Antagonists of the Neuropeptide S Receptor: Robust Characterization of cAMP Signal Transduction
# Conditions: CHO-NPSR cells, NPS-stimulated cAMP TR-FRET; series mostly up to 50.7 µM
row,SMILES,Potency
1,COc1ccc(C2c3c(nc(CCc4ccccc4)[nH]c3=O)Oc3ccc4ccccc4c32)cc1OC (stereo unspecified),inactive
2,COc1ccc(C2c3c(nc(CCCc4ccccc4)[nH]c3=O)Oc3ccc4ccccc4c32)cc1OC (stereo unspecified),inactive
3,N=c1c2c(ncn1-c1ccccc1)Oc1ccc3ccccc3c1C2c1ccc2c(c1)OCCO2 (stereo unspecified),2.18 µM (active)
4,CCOC(=O)CCCC(=O)Nc1ncnc2c1C(c1ccccc1)c1c(ccc3ccccc13)O2 (stereo unspecified),2.44 µM (active)
5,COc1cccc(C2c3c(ncn(-c4cccc(OC)c4)c3=N)Oc3ccc4ccccc4c32)c1 (stereo unspecified),6.88 µM (active)
6,COc1cccc(C2c3c(ncn(-c4ccc(C)cc4)c3=N)Oc3ccc4ccccc4c32)c1 (stereo unspecified),8.67 µM (active)
7,CC(C)(C)OC(=O)Nc1ncnc2c1C(c1ccccc1)c1c(ccc3ccccc13)O2 (stereo unspecified),10.9 µM (active)
8,COc1cccc(C2c3c(ncn(-c4cccc(F)c4)c3=N)Oc3ccc4ccccc4c32)c1 (stereo unspecified),3.87 µM (active)
9,COc1cccc(C2c3c(ncn(-c4ccccc4SC)c3=N)Oc3ccc4ccccc4c32)c1 (stereo unspecified),4.87 µM (active)
10,S=P(c1ccccc1)(c1ccccc1)c1nc(CCCc2ccccc2)n2ccccc12,inactive
11,COc1cccc(C2c3c(ncn(-c4ccc(NC(C)=O)cc4)c3=N)Oc3ccc4ccccc4c32)c1 (stereo unspecified),12.2 µM (active)
12,COc1cccc(C2c3c(ncn(-c4ccc(F)cc4)c3=N)Oc3ccc4ccccc4c32)c1 (stereo unspecified),12.2 µM (active)
13,COc1ccc(-n2cnc3c(c2=N)C(c2cccc(OC)c2)c2c(ccc4ccccc24)O3)cc1 (stereo unspecified),6.88 µM (active)
14,CCOc1ccc(C2c3c(ncn(-c4ccccc4)c3=N)Oc3ccc4ccccc4c32)cc1OCC (stereo unspecified),3.45 µM (active)
15,N=c1c2c(ncn1-c1ccccc1)Oc1ccc3ccccc3c1C2c1ccc2c(c1)CCO2 (stereo unspecified),2.18 µM (active)
16,COc1cccc(C2c3c(ncn(-c4cccc(C#N)c4)c3=N)Oc3ccc4ccccc4c32)c1 (stereo unspecified),13.7 µM (active)

row,SMILES,Potency
1,COc1cccc(C2c3c(ncn(Cc4cccs4)c3=N)Oc3ccc4ccccc4c32)c1 (stereo unspecified),12.2 µM (active)
2,N=c1c2c(ccn1-c1ccccc1)Oc1ccc3ccccc3c1C2c1ccccc1 (stereo unspecified),1.09 µM (active)
3,Cc1nc2ccccn2c1P(=O)(c1ccccc1)c1ccccc1,inactive
4,N=c1c2c(ccn1CCc1ccccc1)Oc1ccc3ccccc3c1C2c1ccccc1 (stereo unspecified),3.87 µM (active)
5,COc1cccc(C2c3c(ncn(-c4ccccc4-c4ccccc4)c3=N)Oc3ccc4ccccc4c32)c1 (stereo unspecified),15.4 µM (active)
6,COc1cccc(C2c3c(ncn(-c4ccccc4Cl)c3=N)Oc3ccc4ccccc4c32)c1 (stereo unspecified),8.67 µM (active)
7,COc1cccc(C2c3c(ncn(-c4ccc(C#N)cc4)c3=N)Oc3ccc4ccccc4c32)c1 (stereo unspecified),12.2 µM (active)
8,COc1ccc(C2c3ccc4ccccc4c3Oc3ncn(CCN4CCOCC4)c(=N)c32)cc1OC (stereo unspecified),30.7 µM (active)
9,COc1ccc(C2c3c(ncn(CCCc4ccccc4)c3=N)Oc3ccc4ccccc4c32)cc1OC (stereo unspecified),27.4 µM (active)
10,COc1cccc(C2c3c(ncn(CCCN4CCOCC4)c3=N)Oc3ccc4ccccc4c32)c1 (stereo unspecified),4.87 µM (active)
11,COc1cccc(C2c3c(ncn(CCN4CCOCC4)c3=N)Oc3ccc4ccccc4c32)c1 (stereo unspecified),12.2 µM (active)
12,COc1cccc(C2c3c(ncn(-c4ccccc4OC)c3=N)Oc3ccc4ccccc4c32)c1 (stereo unspecified),4.34 µM (active)
13,CCOC(=O)CC(=O)Nc1ncnc2c1C(c1ccccc1)c1c(ccc3ccccc13)O2 (stereo unspecified),3.07 µM (active)
14,CCOC(=O)CCC(=O)Nc1ncnc2c1C(c1ccccc1)c1c(ccc3ccccc13)O2 (stereo unspecified),3.45 µM (active)
15,N#CC1=C(NC=NCc2ccccc2)Oc2ccc3ccccc3c2C1c1ccccc1 (stereo unspecified),1.37 µM (active)
